Measured values as given in PubChem BioAssay.
Active and inactive are the calls of the source.

What was measured:
[1] = test system: Plasmodium falciparum Sir2 (PF13_0152, Sir2A); experiment: Plasmodium falciparum Sir2A binding compounds – biochemical, small-molecule microarray, 635 nm fluorescence, primary screen (AID 1098); details: fluorescence 635 nm, higher = more signal;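 note: score merges spot fluorescence intensity with its signal-to-noise ratio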
[2] = probe aDKK1 binding to arrayed compounds – biochemical, biotinylated probe, 635/667 nm fluorescence, primary screen (AID 1099); details: small-molecule microarray, higher = more signal;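 note: score merges 667nm spot fluorescence with signal to noise across triplicate slides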
[3] = probe aCHRDL2 binding to arrayed compounds – biochemical, biotinylated probe, 635/667 nm fluorescence, primary screen (AID 1100); details: small-molecule microarray, higher = more signal
[4] = change in splice reporter luminescence, either direction, cell-based, HEK293, spliceosome inhibition project, primary screen (AID 1101); details: HEK293 splicing luciferase reporter, 24 h, higher = more signal, called active from +8 up or from −8 down;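 note: HEK293 cells carrying a splicing-competent luciferase reporter gene; test concentration not given here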
[5] = biological target: Fibroblast growth factor 10 (Homo sapiens) (UniProt O15520); experiment: compounds binding fibroblast growth factor 10 – biochemical, small-molecule microarray, 635 nm fluorescence, primary screen (AID 1102); details: FGF10 binding, fluorescence 635 nm, higher = more signal
Fibroblast growth factor 10 (Homo sapiens), sequence (O15520 whole entry, looked up): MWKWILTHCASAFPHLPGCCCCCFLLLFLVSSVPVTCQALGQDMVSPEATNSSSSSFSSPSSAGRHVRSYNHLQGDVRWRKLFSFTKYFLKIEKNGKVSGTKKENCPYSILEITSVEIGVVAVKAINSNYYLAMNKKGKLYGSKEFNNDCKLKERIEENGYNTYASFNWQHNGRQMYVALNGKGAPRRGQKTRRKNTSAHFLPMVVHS

[6] = test system: glycogen synthase kinase-3 (GSK3A per assay name; protocol says GSK3B); experiment: compounds binding glycogen synthase kinase-3 – biochemical, small-molecule microarray, 635 nm fluorescence, GSK3A, primary screen (AID 1103); details: fluorescence 635 nm, higher = more signal; note: the record names both GSK3A and GSK3B
[7] = biological target: Epidermal growth factor receptor (Homo sapiens) (UniProt P00533); experiment: compounds binding epidermal growth factor receptor – biochemical, small-molecule microarray, 635 nm fluorescence, primary screen (AID 1104); details: EGFR binding, higher = more signal;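 note: score merges 667 nm emission intensity with spot signal to noise over triplicate slides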
Epidermal growth factor receptor (Homo sapiens), sequence (P00533 whole entry, looked up): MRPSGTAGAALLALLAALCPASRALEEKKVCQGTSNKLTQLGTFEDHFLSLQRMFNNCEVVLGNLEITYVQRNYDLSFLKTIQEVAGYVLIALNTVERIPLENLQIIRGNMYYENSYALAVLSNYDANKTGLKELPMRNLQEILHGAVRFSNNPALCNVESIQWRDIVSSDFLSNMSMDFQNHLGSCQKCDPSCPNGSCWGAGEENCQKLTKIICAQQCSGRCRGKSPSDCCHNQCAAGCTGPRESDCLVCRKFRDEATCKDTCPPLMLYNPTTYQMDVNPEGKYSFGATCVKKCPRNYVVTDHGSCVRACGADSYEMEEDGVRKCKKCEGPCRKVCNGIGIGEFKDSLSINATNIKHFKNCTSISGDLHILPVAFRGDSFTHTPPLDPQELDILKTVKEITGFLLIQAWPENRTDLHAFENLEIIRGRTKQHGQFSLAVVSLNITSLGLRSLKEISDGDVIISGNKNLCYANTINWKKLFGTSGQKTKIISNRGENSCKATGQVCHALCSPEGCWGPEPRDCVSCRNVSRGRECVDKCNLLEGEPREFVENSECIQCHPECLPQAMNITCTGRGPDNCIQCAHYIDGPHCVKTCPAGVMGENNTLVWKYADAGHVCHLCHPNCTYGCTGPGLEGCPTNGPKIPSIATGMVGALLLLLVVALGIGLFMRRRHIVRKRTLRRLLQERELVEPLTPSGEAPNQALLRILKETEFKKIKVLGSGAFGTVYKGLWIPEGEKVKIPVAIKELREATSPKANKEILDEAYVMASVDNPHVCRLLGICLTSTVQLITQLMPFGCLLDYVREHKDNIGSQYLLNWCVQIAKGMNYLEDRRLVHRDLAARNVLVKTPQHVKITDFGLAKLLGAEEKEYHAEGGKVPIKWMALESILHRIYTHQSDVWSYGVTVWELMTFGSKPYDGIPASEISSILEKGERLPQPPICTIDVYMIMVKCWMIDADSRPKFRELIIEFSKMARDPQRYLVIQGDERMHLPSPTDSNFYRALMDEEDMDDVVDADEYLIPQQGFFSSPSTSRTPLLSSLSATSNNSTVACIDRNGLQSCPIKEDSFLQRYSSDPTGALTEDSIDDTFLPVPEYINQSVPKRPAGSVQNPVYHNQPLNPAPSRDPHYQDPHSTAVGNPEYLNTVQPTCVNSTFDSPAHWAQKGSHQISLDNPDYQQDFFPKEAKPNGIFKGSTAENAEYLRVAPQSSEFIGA

[8] = biological target: Follistatin-related protein 3 (Homo sapiens) (UniProt O95633); experiment: compounds binding follistatin-related protein 3 – biochemical, small-molecule microarray, 635 nm fluorescence, primary screen (AID 1105); details: FSTL3 binding, higher = more signal;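 note: score merges emission near 667 nm and signal to noise per printed spot across three slides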
Follistatin-related protein 3 (Homo sapiens), sequence (O95633 whole entry, looked up): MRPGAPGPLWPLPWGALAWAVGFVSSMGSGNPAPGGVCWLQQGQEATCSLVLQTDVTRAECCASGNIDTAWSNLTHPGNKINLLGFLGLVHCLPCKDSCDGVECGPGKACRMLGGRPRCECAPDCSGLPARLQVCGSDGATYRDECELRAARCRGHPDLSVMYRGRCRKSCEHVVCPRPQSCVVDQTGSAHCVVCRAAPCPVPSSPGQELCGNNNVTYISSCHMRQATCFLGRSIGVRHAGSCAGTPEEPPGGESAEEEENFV

[9] = biological target: Dickkopf-related protein 1 (Homo sapiens) (UniProt O94907); experiment: small molecules binding DKK1 protein – biochemical, small-molecule microarray, 635 nm fluorescence scan, primary screen (AID 1106); details: higher = more signal;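 note: score merges emission near 667 nm with signal to noise over three replicate slides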
Dickkopf-related protein 1 (Homo sapiens), sequence (O94907 whole entry, looked up): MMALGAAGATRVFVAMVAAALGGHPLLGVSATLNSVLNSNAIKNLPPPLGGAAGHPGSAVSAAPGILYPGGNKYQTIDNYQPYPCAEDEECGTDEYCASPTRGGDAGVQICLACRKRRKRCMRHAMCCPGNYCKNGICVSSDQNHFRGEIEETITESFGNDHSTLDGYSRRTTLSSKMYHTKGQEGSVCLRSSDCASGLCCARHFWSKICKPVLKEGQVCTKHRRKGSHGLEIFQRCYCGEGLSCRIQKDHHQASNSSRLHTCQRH

[10] = test system: Inhibin beta A chain (activin A); experiment: small molecules binding activin A – biochemical, small-molecule microarray, 635 nm fluorescence scan, primary screen (AID 1107); details: INHBA, higher = more signal;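 note: mouse activin A protein probed at 4.33 µg/mL on printed slides; score merges bound-protein fluorescence near 667 nm with spot signal-to-noise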
[11] = test system: Human papillomavirus type 1a protein E7 (residues 44-93); experiment: small molecules binding HPV E7 44-93 – biochemical, small-molecule microarray, residues 44-93, 635 nm fluorescence, primary screen (AID 1108); details: fluorescence 635 nm, higher = more signal;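 note: E7 fragment applied at 1 µg/mL in TBST for 1 h at 4 C; score combines spot fluorescence with its signal to noise ratio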
[12] = hepatitis C replication reporter changes, two-sided – Huh7 cells, luciferase reporter, HCV replication inhibitor project, primary screen (AID 1109); details: Huh7 HCV replicon luciferase reporter, 48 h; higher = more signal;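 note: huh7 hepatoma cells harbouring a luciferase neomycin HCV replicon reporter; luciferase luminescence as measure of HCV replicon replication; test concentration not given here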
[13] = biological target: Left-right determination factor 2 (Homo sapiens) (UniProt O00292); experiment: small molecules binding LEFTY2 protein – biochemical, small-molecule microarray, 635 nm fluorescence scan, primary screen (AID 1110); details: higher = more signal
Left-right determination factor 2 (Homo sapiens), sequence (O00292 whole entry, looked up): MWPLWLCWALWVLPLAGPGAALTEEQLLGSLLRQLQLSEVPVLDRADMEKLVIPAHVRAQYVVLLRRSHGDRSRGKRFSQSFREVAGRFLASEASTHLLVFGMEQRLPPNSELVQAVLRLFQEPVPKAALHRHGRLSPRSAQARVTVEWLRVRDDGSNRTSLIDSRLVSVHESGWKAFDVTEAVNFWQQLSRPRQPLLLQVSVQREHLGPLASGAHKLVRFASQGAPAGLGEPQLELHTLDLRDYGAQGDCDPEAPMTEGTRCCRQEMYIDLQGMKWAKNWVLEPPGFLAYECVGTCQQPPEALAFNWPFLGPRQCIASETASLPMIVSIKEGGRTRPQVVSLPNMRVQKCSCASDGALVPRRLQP

[14] = biological target: Calmodulin-1 (Homo sapiens) (UniProt P0DP23); experiment: small molecules binding calmodulin-1 with EGTA – biochemical, small-molecule microarray, Cy5-labelled CALM1, profiling panel (AID 1111); details: Cy5-CALM1 binding fluorescence, higher = more signal;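 note: labelled calmodulin applied in Tris saline Tween buffer holding calcium plus EGTA and DTT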
[15] = biological target: Calmodulin-1 (Homo sapiens) (UniProt P0DP23); experiment: small molecules binding Ca-loaded calmodulin-1 – biochemical, small-molecule microarray, Cy5-labelled CALM1, plus calcium, artefact control for SMM control-protein annotation, profiling panel (AID 1112); details: Cy5-CALM1 binding fluorescence, higher = more signal;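 note: score merges spot fluorescence with signal to noise from triplicate slides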
[16] = probe aWnt5a binding to arrayed compounds – biochemical, biotinylated probe, 635/667 nm fluorescence, primary screen (AID 1113); details: small-molecule microarray, higher = more signal;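 note: score merges 667 nm fluorescence intensity with signal-to-noise per printed feature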
[17] = probe aShh binding to arrayed compounds – biochemical, biotinylated probe, 635/667 nm fluorescence, primary screen (AID 1114); details: small-molecule microarray, higher = more signal;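 note: probe is biotin-labelled aShh protein from a stem cell growth factor screen; measures binding of labelled protein to compounds printed on the slide; score merges feature fluorescence at 667 nm with signal-to-noise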
[18] = probe aNog binding to arrayed compounds – biochemical, biotinylated probe, 635/667 nm fluorescence, primary screen (AID 1115); details: small-molecule microarray, higher = more signal;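 note: probe is biotinylated aNog protein used at 0.15 µg/mL for 1 h at 4 C; z-score combines 667 nm fluorescence of each spot with its signal to noise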
[19] = biological target: Torsin-1A-interacting protein 1 (Homo sapiens) (UniProt Q5JTV8); experiment: compound microarray binding of lysate hLAP1 – cell lysate, small-molecule microarray, COS7 lysate, 635/667 nm fluorescence, primary screen (AID 1116); details: 635 nm fluorescence, higher = more signal
Torsin-1A-interacting protein 1 (Homo sapiens), sequence (Q5JTV8 whole entry, looked up): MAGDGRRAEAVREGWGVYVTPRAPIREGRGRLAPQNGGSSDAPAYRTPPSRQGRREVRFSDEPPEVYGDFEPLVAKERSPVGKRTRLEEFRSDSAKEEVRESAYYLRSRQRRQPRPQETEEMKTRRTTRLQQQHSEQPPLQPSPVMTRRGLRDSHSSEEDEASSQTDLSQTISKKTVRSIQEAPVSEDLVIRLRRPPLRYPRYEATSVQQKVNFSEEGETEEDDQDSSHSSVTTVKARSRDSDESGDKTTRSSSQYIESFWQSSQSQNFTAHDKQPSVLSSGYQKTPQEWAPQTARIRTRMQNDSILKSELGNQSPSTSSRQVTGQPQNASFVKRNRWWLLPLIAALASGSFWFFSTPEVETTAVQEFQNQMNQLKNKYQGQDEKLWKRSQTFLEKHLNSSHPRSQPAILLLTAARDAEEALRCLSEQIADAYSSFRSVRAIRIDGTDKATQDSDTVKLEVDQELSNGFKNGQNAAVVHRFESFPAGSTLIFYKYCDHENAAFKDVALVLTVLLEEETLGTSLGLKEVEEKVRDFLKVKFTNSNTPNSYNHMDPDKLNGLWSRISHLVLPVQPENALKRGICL

[20] = biological target: Alpha-bungarotoxin (Bungarus multicinctus) (UniProt P60615); experiment: compounds binding labelled alpha-BTX control protein – biochemical, small-molecule microarray, Alexa647 label, 635/667 nm fluorescence, artefact control for SMM control protein annotation, profiling panel (AID 1117); details: alpha-BTX-A647 binding fluorescence, higher = more signal
Alpha-bungarotoxin (Bungarus multicinctus), sequence (P60615 whole entry, looked up): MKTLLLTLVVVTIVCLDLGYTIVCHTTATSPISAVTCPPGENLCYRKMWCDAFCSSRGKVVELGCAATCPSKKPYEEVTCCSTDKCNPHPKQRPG

Structure (SMILES)	composite z-score [1]	composite z-score [2]	composite z-score [3]	z-score [4]	composite z-score [5]	composite z-score [6]	composite z-score [7]	composite z-score [8]	composite z-score [9]	composite z-score [10]	composite z-score [11]	z-score [12]	composite z-score [13]	composite z-score [14]	composite z-score [15]	composite z-score [16]	composite z-score [17]	composite z-score [18]	composite z-score [19]	composite z-score [20]
COc1ccc(CCNC(=O)[C@@H]2c3ccccc3C(=O)N(Cc3ccccc3Cl)[C@H]2c2ccc(CO)cc2)cc1	0.489	0.235	0.602	-0.153 (inactive)	0.212	0.412	-0.0373	-0.182	0.0477	0.674	1.07	-1.37	0.147	-0.0739	-0.0544	-0.152	0.0611	0.395	0.412	-0.473
O=C(NCCN1CCOCC1)[C@@H]1c2ccccc2C(=O)N(C2CCCCC2)[C@H]1c1ccc(CO)cc1	1.06	0.484	0.92	0.261 (inactive)	-0.534	-0.362	-1.03	-0.942	-0.809	0.891	1.44	-1.49	-0.0308	0.0999	-0.336	-0.101	-0.138	0.76	0.0614	-0.0569
NCCCCCCNC(=O)[C@@H]1C[C@@H]2C(=O)NCC(=O)N2[C@@H]1c1ccc(O)cc1	1.45	-0.0828	-0.0743	-0.481 (inactive)	1.05	1.3	0.574	1.3	1.6	0.802	1.29	0.279	1.14	0.584	-0.0301	-0.142	0.0469	-0.566	0.715	1.41
COCCOC(=O)N1C(=O)[C@@]2(c3cc(C#CCC(C(=O)OC)C(=O)OC)ccc31)[C@H](c1ccccc1OCCO)N1[C@H](c3ccccc3)[C@H](c3ccccc3)OC(=O)[C@H]1[C@@H]2C(=O)N1CCN(c2ncccn2)CC1	0.875	0.231	0.237	-0.397 (inactive)	1.08	1.32	0.94	1.45	0.853	1.14	1.37	-1.99	0.755	1.92	1.18	0.102	0.166	0.277	2.01	0.771
COC(=O)C(CC#Cc1ccc2c(c1)[C@]1(C(=O)N2)[C@H](c2ccc(OCCO)cc2)N2[C@H](c3ccccc3)[C@H](c3ccccc3)OC(=O)[C@H]2[C@@H]1C(=O)Nc1nc2ccccc2s1)C(=O)OC	0.842	-0.348	0.0051	-0.0218 (inactive)	1.03	1.28	0.313	1.09	0.42	0.0864	1.4	-1.65	0.582	1.55	0.489	-0.0195	-0.0119	-0.267	1.03	1.11
O=C(c1ccccc1)N1C(=O)[C@@]2(Cc3ccccc31)N=C(c1ccc(OCCCO)cc1)O[C@H]2c1ccccc1	1.64	1	0.965	-0.663 (inactive)	1.06	1.33	0.782	1.22	0.973	0.992	1.03	-2.77	0.643	0.661	-0.502	0.0919	-0.369	1.57	1.61	0.902
COC(=O)[C@@]1(Cc2ccc(OC)cc2)[C@H]2c3cc(C(=O)N(C)C)n(C)c3C[C@H]2CN1C(=O)c1ccccc1	0.843	0.928	1.28	-1.96 (inactive)	0.924	0.789	0.534	1.33	-0.105	0.511	1.45	-2.62	-0.239	2.01	0.749	0.0337	0.527	2.11	1.15	0.696
COc1cc(Br)cc(C(O)C2C=CC3C(=O)N(C)C(=O)C3N2N2CCCCC2)c1OC (stereo not given)	0.787	0.655	0.895	1.09 (inactive)	-0.582	-0.524	-1.23	-1.06	-1.26	0.613	0.207	-0.0024	-1.31	-0.104	0.315	-0.0735	0.304	0.69	1.09	-0.251
CN1C(=O)C2C=CC(C(O)C#Cc3ccccc3)N(N3CCCCC3)C2C1=O (stereo not given)	1.68	1.01	1.09	0.762 (inactive)	0.945	0.216	0.568	0.731	0.0369	1.18	-1.16	-0.451	0.414	1.19	0.657	0.234	0.668	0.564	0.494	1.04
CCCC[C@H]1OB(O)C[C@H]2C1=C(COC)C[C@H]1C(=O)N(C)C(=O)[C@H]12	0.0079	-0.252	-0.599	0.377 (inactive)	0.486	-0.0431	0.12	0.564	0.281	0.687	0.343	-0.918	0.358	0.223	-0.596	-0.152	-0.0626	-0.0496	-0.321	1.16
C=C(CCCC)/C(=C/C[C@H](OC(C)=O)c1ccccc1OCCO)c1cc(C(=O)OC)ccc1OC	1.3	-0.231	-0.285	-0.616 (inactive)	0.143	-0.0368	-0.184	-0.154	-0.358	1.12	0.0187	-2.06	-0.264	-0.621	-0.803	-0.12	0.0048	-0.0184	0.233	0.439
